In PubChem BioAssay AID504834 (National Center for Advancing Translational Sciences (NCATS), 2011):
In all, about 320,000 compounds went through this assay and about 22,000 (6.9%) were called active. Not shown: some 27% with an inconclusive outcome. Calls follow the shape of the dose curve; as a rule, active = well fitted inhibition curve with a large enough effect; inconclusive = small, poorly fitted or top-dose-only effect, or another doubt; inactive = no such curve, though single readings can be large or run the other way. The entries come from a sample that favours actives as a whole.
% is scaled to controls: 0 for no effect and ±100 for the full control effect; potency is read from the fitted curve at half-maximal effect.

Assay: Primary qHTS for delayed death inhibitors of the malarial parasite plastid, 96 hour incubation
Conditions: P. falciparum luciferase reporter growth; series mostly up to 28.7 µM; activity change, negative = inhibition: at the top concentration
Procedure, shortened: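 Plates of compound plus infected erythrocytes (2% hematocrit, 0.05% parasitemia final) incubate 96 hours, 37 C, 5% CO2. Detection reagent added; reduced luminescence from the parasites' luciferase reporter flags inhibition.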
For `COc1ccc(/C=C/C(=O)N2CCCC2)cc1OC`, the “activity change, negative = inhibition” value was 0% (inactive).
With `O=C(CN1C(=O)S/C(=C\c2ccccc2Cl)C1=O)NC1C=CS(=O)(=O)C1` (stereo not given) the “activity change, negative = inhibition” value was 3.43% (inactive).
With `CC(C)=C1SC(N2CCN(c3ccc(C)c(Cl)c3)CC2)=NC1=O` the “activity change, negative = inhibition” value was 0.284% (inactive).
With `O=C(Cc1ccccc1)N1N=C(c2ccncc2)CC1(O)C(F)(F)F` (stereo not given) the Potency was 13.1 µM (active).
With `CC(=O)c1c(C)[nH]c(C(=O)N2CCN(S(=O)(=O)c3ccc(F)c(F)c3)CC2)c1C` the “activity change, negative = inhibition” value was 2.87% (inactive).
For `O=C(OC1CCOC1=O)c1cccc(S(=O)(=O)Nc2ccc(F)cc2)c1` (stereo not given), the “activity change, negative = inhibition” value was -31.8% (inactive).
In the case of `CCN1C(=O)/C(=C2/Sc3ccccc3N2CCCS(=O)(=O)O)SC1=S`, the “activity change, negative = inhibition” value is reported as 61.5% (inactive).
In the case of `COc1cccc(C(=O)N2CCC(n3nccc3NC(=O)C3CCOC3)CC2)c1` (stereo not given), the “activity change, negative = inhibition” value is reported as 64.6% (inactive).
In the case of `CCC1CCC2(CC1)NC(=O)N(CC(=O)Nc1ccc(OC)cc1)C2=O` (stereo not given), the “activity change, negative = inhibition” value is reported as 29.4% (inactive).
In the case of `CCn1c(SCC(=O)NC2=NCCS2)nnc1C(C)NC(=O)c1ccccc1F` (stereo not given), the “activity change, negative = inhibition” value is reported as 19.2% (inactive).
In the case of `COc1ccc(/C=N/OCc2ccccc2C#N)c(OC)c1`, the “activity change, negative = inhibition” value is reported as 135% (inactive).
With `O=C(Cc1cccs1)NCc1cccc(C(F)(F)F)c1` the “activity change, negative = inhibition” value was 12.6% (inactive).
For `O=C(NCc1ccco1)c1ccc(CS(=O)(=O)Cc2ccc(F)cc2)o1`, the Potency was 8.28 µM (active).
With `CCn1c(SCC(=O)Nc2sc(C)c(C)c2C#N)nnc1C1CC1` the “activity change, negative = inhibition” value was 4.09% (inactive).
In the case of `CC(=O)N1c2ccc(S(=O)(=O)N3CCC(C(=O)NC4CCCCC4C)CC3)cc2CC1C` (stereo not given), the “activity change, negative = inhibition” value is reported as -7.95% (inactive).
In the case of `c1ccc(C2=Nc3cccc4cccc(c34)N2)cc1`, the Potency is reported as 11.7 µM (active).
With `COc1ccc(N(CC(=O)Nc2ccc(F)c(F)c2)S(=O)(=O)c2c(C)[nH]c(=O)[nH]c2=O)cc1` the “activity change, negative = inhibition” value was 15.3% (inactive).
With `O=C(NCCO)C(=O)NCC(c1ccc2c(c1)OCO2)N1CCN(c2ccc(F)cc2)CC1` (stereo not given) the “activity change, negative = inhibition” value was 3.63% (inactive).
In the case of `Cc1ccc(CN2CCN(c3ncccn3)CC2)c(C)c1`, the “activity change, negative = inhibition” value is reported as 0% (inactive).
In the case of `O=C(NCc1ccco1)c1cccn2c(=O)c3c4c(sc3nc12)CCCC4`, the “activity change, negative = inhibition” value is reported as -0.317% (inactive).
For `COc1ccc(C2/C(=C(/O)c3ccccc3)C(=O)C(=O)N2c2ncccn2)cc1OC` (stereo not given), the “activity change, negative = inhibition” value was 1.16% (inactive).
In the case of `O=C1C2CCCN2C(=O)N1CCCCN1CCN(c2cccc(C(F)(F)F)c2)CC1` (stereo not given), the Potency is reported as 13.1 µM (active).
In the case of `CC1CC1C(=O)OCC(=O)Nc1cccc(F)c1` (stereo not given), the “activity change, negative = inhibition” value is reported as -4.3% (inactive).
For `COc1ccccc1NS(=O)(=O)c1ccc(C(=O)N2CCN(c3ccccc3O)CC2)cc1`, the Potency was 11.7 µM (active).
In the case of `COc1ccc(-c2ocnc2C(=O)Nc2ccc3c(c2)CCC3)cc1`, the “activity change, negative = inhibition” value is reported as 13% (inactive).
For `CC1CCN(c2nc3c(c(=O)[nH]c(=O)n3C)n2CCCc2ccccc2)CC1`, the Potency was 10.4 µM (active).
In the case of `CN1CCC[C@@H]1CCO[C@](C)(c1ccccc1)c1ccc(Cl)cc1`, the Potency is reported as 15.1 µM (active).
In the case of `CCOC(=O)c1[nH]c2c(c1C)C(=O)CC(c1ccc(N(C)C)cc1)C2` (stereo not given), the “activity change, negative = inhibition” value is reported as 1.58% (inactive).
With `CCCn1nc(Oc2nc(NC(C)C)nc(N(C)C)n2)ccc1=O` the “activity change, negative = inhibition” value was 33.8% (inactive).
In the case of `CCOC(=O)c1ccccc1NS(=O)(=O)c1ccc(OC)cc1`, the “activity change, negative = inhibition” value is reported as 15.9% (inactive).
In the case of `COCCNC(=O)C(c1ccc(C)cc1)N(C(=O)CCC(=O)Nc1ccccn1)c1cccc(C)c1` (stereo not given), the “activity change, negative = inhibition” value is reported as 7.39% (inactive).
With `Cc1ccc(S(=O)(=O)N(CC(=O)Nc2cccnc2)c2ccc(Br)cc2)cc1` the “activity change, negative = inhibition” value was -25.1% (inactive).
With `COc1ccc([N+](=O)[O-])cc1-c1nc2ccccc2nc1-c1ccccc1` the “activity change, negative = inhibition” value was -2.77% (inactive).
With `CCCN1C2CCCC1CC(NC(=O)c1cccc(OC)c1)C2` (stereo not given) the “activity change, negative = inhibition” value was 1.92% (inactive).
For `CC(C)C[C@@H](COc1ccccc1)N1CCN(CC(C)C)CCC1=O`, the Potency was 11.7 µM (active).
In the case of `O=C(Nc1cccc(Cl)c1)c1cc(S(=O)(=O)N2CCCCC2)c[nH]1`, the “activity change, negative = inhibition” value is reported as 51.3% (inactive).
With `COc1cc(/C=C(/NC(=O)c2ccc(Cl)cc2Cl)C(=O)O)cc(OC)c1OC` the “activity change, negative = inhibition” value was 486% (inactive).
In the case of `COc1cccc(NC(=O)CN2CCN(CC(=O)Nc3ccccc3Cl)CC2)c1`, the “activity change, negative = inhibition” value is reported as -11% (inactive).
In the case of `Nc1nnc2c(C(F)(F)F)nc3ccccc3n12`, the “activity change, negative = inhibition” value is reported as 37.9% (inactive).
For `CCC(C)(C)NC(=O)C(c1ccc(OC)cc1)N(C(=O)CCC(=O)Nc1cc(C)on1)c1ccc(OC)cc1OC` (stereo not given), the “activity change, negative = inhibition” value was 26.5% (inactive).
In the case of `CC(C)(C)NC(=O)C(=O)NCc1ccncc1`, the Potency is reported as 3.29 µM (active).
With `O=C(CN1CCN(Cc2ccccc2)CC1)NC(c1ccccc1)c1ccccc1` the Potency was 14.7 µM (active).
For `COc1ccccc1/C=C/C(=O)NC(=S)N1CCOCC1`, the “activity change, negative = inhibition” value was 1.93% (inactive).
For `CN(C)/N=C/c1cn(-c2ccccc2)nc1-c1cccnc1`, the “activity change, negative = inhibition” value was -21.6% (inactive).
With `COc1ccc(S(=O)(=O)NC(C)C)cc1C(=O)NC1CCCCC1` the “activity change, negative = inhibition” value was -13.1% (inactive).
For `CC(=O)Nc1ccc(S(=O)(=O)Nc2nc(-c3ccc(C(C)(C)C)cc3)cs2)cc1`, the Potency was 1.65 µM (active).
With `COc1ccc(NCCc2ccccn2)cc1` the “activity change, negative = inhibition” value was 30.7% (inactive).
In the case of `COc1ccc(Cl)cc1NC(=O)CN(C)CC(=O)Nc1ccc2c(c1)OCO2`, the “activity change, negative = inhibition” value is reported as -0.297% (inactive).
For `O=C1N=C(N2CCOCC2)S/C1=C\C=C/c1ccccc1`, the “activity change, negative = inhibition” value was 56.5% (inactive).
For `CC(C)(C)c1ccc(Cn2nnc3c(=O)[nH]c(C4CCCN(C(=O)c5ccco5)C4)nc32)cc1` (stereo not given), the “activity change, negative = inhibition” value was 34.8% (inactive).
For `O=c1[nH]c(N2CCOCC2)nc2ccccc12`, the “activity change, negative = inhibition” value was 10.7% (inactive).
With `COc1ccc(C2(C)NC(=O)N(CC(=O)c3ccc4c(c3)OCO4)C2=O)cc1` (stereo not given) the “activity change, negative = inhibition” value was 67.1% (inactive).
With `O=C(O)CN1c2cccc3cccc(c23)S1(=O)=O` the “activity change, negative = inhibition” value was 16.1% (inactive).
In the case of `COCCN(C(=S)Nc1ccccc1OC)C1CCN(C(C)C)CC1`, the “activity change, negative = inhibition” value is reported as -15.9% (inactive).
For `C#CCOCCOCCOCCNc1nc(N2CCN(C(=O)[C@H](CCC(=O)O)n3cc(C(N)CO)nn3)CC2)nc(N2CCN(C(=O)[C@H](CCCCN)n3cc(C(N)[C@H](C)CC)nn3)CC2)n1` (stereo not given in full), the “activity change, negative = inhibition” value was 34.7% (inactive).
For `O=C(O)CC/C(=C\c1cc2c(cc1Br)OCO2)c1nc2ccccc2s1`, the “activity change, negative = inhibition” value was 34.1% (inactive).
With `CCN(C(=O)CSc1nnc(-c2ccc(OC(F)F)cc2)n1N)C1CCS(=O)(=O)C1` (stereo not given) the “activity change, negative = inhibition” value was 7.28% (inactive).
With `COc1ccc(N2CCN(C(=O)c3cccs3)CC2)cc1` the Potency was 13.1 µM (active).
With `Cc1cnc(NC(=O)CSc2nnc(C)s2)s1` the “activity change, negative = inhibition” value was -15.1% (inactive).
For `O=C(CN1CCN(c2ccc(F)cc2)CC1)Nc1ccccc1`, the “activity change, negative = inhibition” value was -8.75% (inactive).
For `COc1ccc2oc(=O)c(C(=O)N3CCCc4ccccc43)cc2c1`, the “activity change, negative = inhibition” value was 58.9% (inactive).
For `O=C(c1ccc2c(c1)OCCO2)C1CCN(S(=O)(=O)c2cccc(F)c2)CC1`, the “activity change, negative = inhibition” value was -2.68% (inactive).
In the case of `O=C(OCC(=O)N1CCOCC1)c1ccc2ccccc2c1`, the “activity change, negative = inhibition” value is reported as 35.2% (inactive).
In the case of `CC(=O)Nc1ccc(N2C(=O)C3C4C=CC(CC4)C3C2=O)cc1` (stereo not given), the “activity change, negative = inhibition” value is reported as 16.1% (inactive).
With `Cc1ccc(C(=O)NC2CCCC(C)C2C)cc1S(=O)(=O)N1CCCCC1` (stereo not given) the Potency was 14.7 µM (active).
